High-throughput results from PubChem BioAssay.
This is a sample that favours compounds with a hit; in the whole collection about 16% have one here.
uPA generation = qHTS for Inhibitors of Cell Surface uPA Generation; Potency, µM (doses to about 38.3 µM), for the others: top-dose activity change, negative = inhibition, most hits filed as inhibitors; 330,000 tested, 0.31% active; cell surface uPA generation assay, qHTS; active = well fitted inhibition curve with a large enough effect; inconclusive = small, poorly fitted or top-dose-only effect; inactive = no such curve, though single readings can be large or run the other way; tested in mouse RAW 264.7 cells; also: potency is read from the fitted curve at half-maximal effect; % is scaled to controls: 0 for no effect and ±100 for the full control effect; nearly all actives have a fitted effect of over 55% in size
DT40 TDP1 CPT = qHTS for Inhibitors of human tyrosyl-DNA phosphodiesterase 1 (TDP1): qHTS in cells in presence of CPT. chicken DT40 Tdp1-/-;hTDP1 cells + 20 nM CPT, ATP luminescence, 48 h. Potency, µM (highest dose often 46.2 µM), for inactives: top-dose activity change, negative = growth inhibition, most hits filed as inhibitors. 420,000 tested, 12% active. AID 686979, 2013; also: potency is read from the fitted curve at half-maximal effect; % is scaled to controls: 0 for no effect and ±100 for the full control effect; nearly all actives have a fitted effect of over 55% in size
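Chicken DT40 Tdp1-/- cells stably complemented with human TDP1 were seeded at 400 cells/well in medium containing 20 nM camptothecin, exposed to pin-transferred compounds, and grown at 37 °C for at least 48 hr. Viability was read as ATP luminescence.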
DT40 TDP1 no CPT = qHTS for Inhibitors of human tyrosyl-DNA phosphodiesterase 1 (TDP1): qHTS in cells in absence of CPT | 420,000 tested, 15% active | Potency, µM (doses to about 46.2 µM), for the others: at the top dose activity change, negative = growth inhibition, actives largely listed as inhibitors | DT40 Tdp1-/- hTDP1 cells, no CPT, ATP luminescence, 48 h; also: potency is read from the fitted curve at half-maximal effect; % is scaled to controls: 0 for no effect and ±100 for the full control effect; nearly all actives have a fitted effect of over 55% in size
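Seeded 400 DT40-hTDP1 cells/well (vehicle DMSO, no 20 nM CPT); pinned compounds; ≥48 hr at 37 °C; CellTiter-Glo luminescence as viability measure.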
miR-21 reporter = qHTS Assay for Modulators of miRNAs and/orActivators of miR-21 | HeLa miR-21 FLuc reporter, luciferase, 48 h | Potency, µM (doses to about 38.3 µM), for inactives: top-dose activity change, positive = activation, actives largely listed as activators | 340,000 tested, under 10 active | AID 2288, 2010;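 also: % of control where 0% means no effect; miR-21 action dims this reporter so a rising signal means less miR-21 action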
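Compounds were titrated across several concentrations (up to approximately 40 uM) and incubated 48 hours with HeLa miR-21-FLuc reporter cells (miR-21 target sequence downstream of FLuc, endogenous miR-21). Readout was firefly luciferase luminescence after lytic detection reagent.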
TDP1 block = qHTS Assay for Inhibitors of Tyrosyl-DNA Phosphodiesterase (TDP1); recombinant TDP1, AlphaScreen DNA substrate cleavage; Potency, µM (top dose mostly 130 µM), inactives show at the top dose activity change, negative = inhibition, usual class: inhibitors; AID 485290, 2010; 350,000 tested, 0.28% active; also: potency is read from the fitted curve at half-maximal effect; % is scaled to controls: 0 for no effect and ±100 for the full control effect; nearly all actives have a fitted effect of over 40% in size
Target sequence (Q9NUW8 whole entry, looked up): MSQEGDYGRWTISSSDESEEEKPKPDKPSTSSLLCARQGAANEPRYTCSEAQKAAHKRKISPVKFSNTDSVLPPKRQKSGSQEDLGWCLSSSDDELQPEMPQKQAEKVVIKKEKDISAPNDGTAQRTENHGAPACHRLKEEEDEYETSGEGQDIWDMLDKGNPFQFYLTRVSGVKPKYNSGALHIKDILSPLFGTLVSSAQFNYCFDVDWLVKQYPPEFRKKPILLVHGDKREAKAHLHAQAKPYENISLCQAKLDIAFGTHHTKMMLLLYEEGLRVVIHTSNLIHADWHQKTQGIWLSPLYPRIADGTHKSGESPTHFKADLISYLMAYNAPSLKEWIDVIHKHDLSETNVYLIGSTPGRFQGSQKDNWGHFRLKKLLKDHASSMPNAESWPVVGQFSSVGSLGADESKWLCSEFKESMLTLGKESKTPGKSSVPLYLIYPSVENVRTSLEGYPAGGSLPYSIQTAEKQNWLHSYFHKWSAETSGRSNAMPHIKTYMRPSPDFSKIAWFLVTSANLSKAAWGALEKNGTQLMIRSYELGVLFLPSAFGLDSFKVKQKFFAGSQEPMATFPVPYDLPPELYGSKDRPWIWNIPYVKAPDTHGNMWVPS
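E. coli-derived human Tdp1, 1 nM final. Cpd preinc 15 min RT; substrate 15 nM final, 5 min RT; AS bead mix 10 ug/ml final, 10 min RT. Signal loss = tyrosine-FITC cleavage. No-enzyme wells = max signal.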
Starred values were filed as active, the others as inactive; ? = inconclusive; · = not tested or not shown; ! = not active in a repeat; [ ] = dose if it differs, or a comment. Unless noted, calls follow the shape of the dose curve; as a rule, active = well fitted curve in the direction sought with a large enough effect; inconclusive = small, poorly fitted or top-dose-only effect, or another doubt; inactive = no such curve, though single readings can be large; an effect the other way counts as inactive or inconclusive.

SMILES	uPA generation	DT40 TDP1 CPT	DT40 TDP1 no CPT	miR-21 reporter	TDP1 block
COc1ccccc1N=Nc1c(C)[nH]n(-c2ccccc2)c1=O	3.2%	-15.4%	5.8%	-2.4%	·
Cc1ccc(Nc2cc(C)nc(-n3nc(C)cc3C)n2)cc1	·	3.26µM*	3.66µM*	-8.0%	8.1%
CCCNC(=O)C1(C)CCN(C(=O)c2ccc3ccccc3c2)C1 (configuration not stated)	·	-3.6%	4.0%	·	·
CCCN(CCO)Cc1cccc(Cl)c1	·	-8.8%	-12.0%	-3.9%	-4.1%
CCCN1C(=O)C(Cc2nc3ccccc3c(=O)n2-c2ccccc2)c2ccccc21 (configuration not stated)	-1.7%	-25.4%	?	-18.2%	2.3%
Cn1c(=O)c2[nH]c(-c3ccccc3)nc2n(C)c1=O	·	·	·	-2.1%	0.0%
CC(C)(C)n1ncc2c(=O)n(CC(=O)NCc3ccc(F)cc3)cnc21	-18.1%	6.51µM*	8.2µM*	17.7%	2.0%
CCOc1ccc(CCN2C(=O)C(=O)N([C@@H](CC(C)C)CN3CCC[C@@H]3CN3C(=O)C(=O)NC[C@@H]3Cc3ccccc3)C[C@@H]2CC(C)C)cc1	?	?	23.1µM*	·	·
COc1ccccc1CNC(=O)COc1cc2c(c3oc(=O)cc(C)c13)CCC(C)(C)O2	-4.8%	23.1µM*	23.1µM*	0.7%	·
Cc1nc2cc(C(F)(F)F)ccc2n1CCNc1nc(-c2ccc(F)cc2)cs1	7.9%	?	?	-10.7%	·
Cc1ccc(NC(=O)C(=O)NCC(c2cccnc2)N2CCOCC2)cc1Cl (configuration not stated)	·	?	?	?	1.3%
O=C1C(C2=C(O)c3ccccc3C2=O)=Nc2ccccc21	-3.1%	10.3µM*	14.6µM*	-14.3%	10.7%
COc1ccc(CC(=O)O/N=C(\N)Cc2ccc(OC)c(OC)c2)cc1	·	-12.9%	-22.5%	-6.8%	6.4%
O=C(NC1CCCCC1)c1ccc(CSc2nc3ccncc3n2Cc2cccc(F)c2)cc1	·	?	18.4µM*	?	3.9%
COc1ccc(CCn2c(C)nc3ccccc3c2=O)cc1OC	22.0%	?	20.6µM*	-5.9%	-2.4%
Cc1ccc(CN2CCOc3ccc(CN4CCC(O)(c5cccnc5)CC4)cc3C2)cc1C	·	-3.6%[9.04 µM]	18.4µM*	·	·
CC1(C)CC(=NNC(=O)c2n[nH]c3c2CCC3)CC(C)(C)N1	0.5%	?	21.8%	-0.8%	2.8%
Cc1nc2ccc(S(=O)(=O)N(C)CC(=O)Nc3ccc(Br)c(C)c3)cc2s1	·	?	16.4µM*	15.2%	5.1%
Cc1cc(NC(=O)Nc2ccccc2[N+](=O)[O-])n(C)n1	6.9%	-2.2%	16.5%	-6.2%	·
CC1C(=O)N(Cc2cn(Cc3ccco3)nn2)CCS(=O)(=O)N1Cc1ccc(-c2ccc(Cl)cc2)cc1 (configuration not stated)	·	18.4µM*	13µM*	·	·
CC(C)CN1CC2(CCN(C(=O)c3cnccn3)CC2)C1	·	13.6%	3.4%	·	·
Cc1ccc(-c2nnc(Nc3ccc(S(N)(=O)=O)cc3)c3ccccc23)cc1S(=O)(=O)N1CCOCC1	·	16.4µM*	?	12.8%	-2.2%[12.3 µM]
CCCc1cc(N2CCN(c3cc(Cl)ccc3C)CC2)n2cnnc2n1	·	13µM*	5.17µM*	14.6%	7.0%
CCOC(=O)CNC(=O)C1(/C=C/c2ccccc2)CC(=O)N1c1ccc(C)cc1 (configuration not stated)	?	?	-10.4%	13.5%	·
CCC1C(=O)NCCN1Cc1ccc2c(c1)CN(Cc1cccc(OC)c1OC)CCO2 (configuration not stated)	·	0.731µM*	-19.2%	·	·
SMILES	uPA generation	DT40 TDP1 CPT	DT40 TDP1 no CPT	miR-21 reporter	TDP1 block
O=C(CN1CCN(c2ccccc2F)CC1)NC(=O)NCc1ccco1	21.2%	-2.2%	0.0%	-1.3%	-9.8%
COc1cc(-c2ccno2)ccc1S(=O)(=O)N1CCN(c2ccc(C(C)=O)cc2)CC1	·	?	14.6µM*	1.2%	5.4%
COc1ccc(S(=O)(=O)Nc2ccc3c(c2)CC(=O)N([C@H](C)CO)C[C@H](C)[C@H](CN(C)C(=O)Nc2ccc4c(c2)OCO4)O3)cc1	-11.6%	?	?	·	2.8%
COc1ccccc1CCC(=O)N(CCC1=CCCCC1)c1c(N)n(Cc2ccccc2)c(=O)[nH]c1=O	-7.4%	?	?	·	0.7%[0.505 µM]
CC1(C)CCC/C(=C\c2ccccc2)C1=O	-9.1%	-20.3%	-3.5%	·	-14.5%
CCOc1cc(-c2ccc(OC(=O)c3ccc(Cl)cc3)c(OC)c2)cc(=O)c2c(C)oc(C)c12	·	4.61µM*	5.17µM*	-2.1%	7.8%
Nc1ccccc1SC(CC(=O)c1ccccc1)c1ccc([N+](=O)[O-])cc1 (configuration not stated)	·	14.6µM*	16.4µM*	·	·
C=CCn1c(=O)[nH]c2cc(C(=O)N3CC=C(c4ccccc4)CC3)ccc2c1=O	0.2%	?	25.9µM*	9.6%	3.5%
COC(=O)c1ccc(-c2ccc(/C=N/N3C(=O)C4C5C=CC(C6CC56)C4C3=O)o2)cc1 (configuration not stated)	-3.8%	?	18.4µM*	-38.8%	3.4%
O=C(COC(=O)c1ccncc1)c1ccc(Br)cc1	1.9%	-3.5%	-3.5%	1.8%	2.5%
COc1cc(C(=O)NCC(=O)N/N=C\C(C)=C/c2ccccc2)cc(OC)c1OC	-5.0%	-4.1%	-21.9%	11.8%	·
COC(=O)c1c(-c2ccc(OC)cc2)sc2ccc(OC)cc12	-2.0%	?	?	·	·
Cc1sc2ncnc(N3CCC(C(=O)NNC(=O)COc4ccc(Br)cc4)CC3)c2c1C	-8.3%	?	23.1µM*	·	1.8%
Clc1cccc(CNc2cc(-c3ccccc3)nc3nncn23)c1	·	14.6µM*	14.6µM*	26.3%	4.7%
COc1ccc(N2CCN(CCCNC(=O)Cn3c(-c4cccs4)cc4ccccc43)CC2)cc1	·	18.4µM*	23.1µM*	3.3%	9.9%
O=C(NCCc1csc(-c2ccc(C(F)(F)F)cc2)n1)c1ccc(F)c(F)c1	·	·	·	?	3.3%
Cc1c(Cl)c([N+](=O)[O-])nn1CCCC(=O)Nc1c(C)n(C)n(-c2ccccc2)c1=O	7.7%	-19.5%	-11.9%	2.9%	0.0%
CNC(=O)c1sccc1SCc1ccc(Cl)cc1Cl	-4.3%	20.6µM*	18.4µM*	-3.2%	2.0%
COc1ccc(CNC(=O)CN2C(=O)NC(C)(c3ccc(Cl)cc3)C2=O)cc1 (configuration not stated)	3.4%	-1.9%	?	2.1%	·
COc1ccccc1NC(=O)NCCN1CCN(c2cccc(Cl)c2)CC1	8.8%	?	23.1µM*!	0.7%	-7.5%
